Tests used:
Assay in all cases: yeast three-hybrid, YBZ-1, SC-Leu-His + 0.5 mM 3-AT, 4 days
Details in all cases: tags: N-Gal4 AD-HA kept; label: inside an RPR1-promoter hybrid RNA with tandem MS2 sites; ssRNA
PUM1 PUF domain R3-LFC = PUM1 PUF domain R3-LFC (Homo sapiens, UniProt Q14671 828-1176, C935L;R936F;Q939C)
Summary of the method: (§1)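 The interaction score is the log change in how often each variant appears, from input to selection. Frequencies came from PCR-amplified, Illumina-sequenced repeat regions of Pumilio-1 PUF domain libraries grown in strain YBZ-1 (LexA–MS2 coat fusion, HIS3 reporter) alongside matching RNA elements. Input plates were SC-Leu and selection plates were SC-Leu-His + 0.5 mM 3-AT, each for four days, and the log2 calculation used a pseudocount of 1 where a variant was absent.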

PUM1 PUF domain R7-RGS = PUM1 PUF domain R7-RGS (Homo sapiens, UniProt Q14671 828-1176, S1079R;N1080G;E1083S)
Summary of the method: as §1

PUM1 PUF domain R2-LFG = PUM1 PUF domain R2-LFG (Homo sapiens, UniProt Q14671 828-1176, N899L;Y900F;Q903G)
Summary of the method: as §1

PUM1 PUF domain R4-SMC = PUM1 PUF domain R4-SMC (Homo sapiens, UniProt Q14671 828-1176, N971S;H972M;Q975C)
Summary of the method: as §1

PUM1 PUF domain R5-RFP = PUM1 PUF domain R5-RFP (Homo sapiens, UniProt Q14671 828-1176, C1007R;R1008F;Q1011P)
Summary of the method: as §1

PUM1 PUF domain R8-PYG = PUM1 PUF domain R8-PYG (Homo sapiens, UniProt Q14671 828-1176, N1122P;Q1126G)
Summary of the method: as §1

PUM1 PUF domain R6-TFG = target: T1, PUM1 PUF domain R6-TFG (Homo sapiens, UniProt Q14671 828-1176, N1043T;Y1044F;Q1047G)
T1 sequence: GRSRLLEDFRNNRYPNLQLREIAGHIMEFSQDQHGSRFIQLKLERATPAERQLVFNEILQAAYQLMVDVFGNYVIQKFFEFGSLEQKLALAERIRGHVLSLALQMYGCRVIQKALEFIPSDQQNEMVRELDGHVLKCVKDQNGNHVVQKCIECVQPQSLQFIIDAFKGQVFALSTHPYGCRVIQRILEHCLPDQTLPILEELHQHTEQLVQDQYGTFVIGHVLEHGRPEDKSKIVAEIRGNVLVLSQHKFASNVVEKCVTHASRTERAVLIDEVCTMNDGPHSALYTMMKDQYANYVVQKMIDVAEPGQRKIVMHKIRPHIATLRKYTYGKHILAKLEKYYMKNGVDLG
Summary of the method: as §1

PUM1 PUF domain R8-RRQ = PUM1 PUF domain R8-RRQ (Homo sapiens, UniProt Q14671 828-1176, N1122R;Y1123R)
Summary of the method: as §1

PUM1 PUF domain R4-GPG = PUM1 PUF domain R4-GPG (Homo sapiens, UniProt Q14671 828-1176, N971G;H972P;Q975G)
Summary of the method: as §1

PUM1 PUF domain R5-DFY = PUM1 PUF domain R5-DFY (Homo sapiens, UniProt Q14671 828-1176, C1007D;R1008F;Q1011Y)
Summary of the method: as §1

PUM1 PUF domain R5-RNT = PUM1 PUF domain R5-RNT (Homo sapiens, UniProt Q14671 828-1176, C1007R;R1008N;Q1011T)
Summary of the method: as §1

PUM1 PUF domain R8-KRG = PUM1 PUF domain R8-KRG (Homo sapiens, UniProt Q14671 828-1176, N1122K;Y1123R;Q1126G)
Summary of the method: as §1

PUM1 PUF domain R3-GRY = PUM1 PUF domain R3-GRY (Homo sapiens, UniProt Q14671 828-1176, C935G;Q939Y)
Summary of the method: as §1

PUM1 PUF domain R1-RAT = PUM1 PUF domain R1-RAT (Homo sapiens, UniProt Q14671 828-1176, S863R;R864A;Q867T)
Summary of the method: as §1

PUM1 PUF domain R2-AFS = PUM1 PUF domain R2-AFS (Homo sapiens, UniProt Q14671 828-1176, N899A;Y900F;Q903S)
Summary of the method: as §1

**Q.** With “GGCUAGAACUAGUGGAUCCCCCGGCGCCCGGCGGCUCGAGCCCGGGUAAGUGUAAGUAGUCUGCAUGCCGCCGGGCGCCAUGCCUGCAGGUCGACUCUAGAAAACAUG” as the sequence, how does the binding signal (PUM1 PUF domain R3-LFC) read?
**A.** 5.61 log2 enrichment (interaction score)

**Q.** “GGCUAGAACUAGUGGAUCCCCCGGCGCCCGGCGGCUCGAGCCCGGGUAAGUUUAAAUAGUCUGCAUGCCGCCGGGCGCCAUGCCUGCAGGUCGACUCUAGAAAACAUG” was tested. Which binding signal (PUM1 PUF domain R7-RGS) did it give?
**A.** 3.37 log2 enrichment (interaction score)

**Q.** For “GGCUAGAACUAGUGGAUCCCCCGGCGCCCGGCGGCUCGAGCCCGGGUAAGUGUAAAGAGUCUGCAUGCCGCCGGGCGCCAUGCCUGCAGGUCGACUCUAGAAAACAUG”, which binding signal (PUM1 PUF domain R2-LFG) is on record?
**A.** 0.94 log2 enrichment (interaction score)

**Q.** “GGCUAGAACUAGUGGAUCCCCCGGCGCCCGGCGGCUCGAGCCCGGGUAAGUGUAAAUAGUCUGCAUGCCGCCGGGCGCCAUGCCUGCAGGUCGACUCUAGAAAACAUG” was tested. Which binding signal (PUM1 PUF domain R4-SMC) did it give?
**A.** 3.15 log2 enrichment (interaction score)

**Q.** What about the binding signal (PUM1 PUF domain R5-RFP) of the same sequence?
**A.** 2.31 log2 enrichment (interaction score)

**Q.** What about the binding signal (PUM1 PUF domain R8-PYG) of the same sequence?
**A.** 1.81 log2 enrichment (interaction score)

**Q.** And the binding signal (PUM1 PUF domain R3-LFC)?
**A.** 1.84 log2 enrichment (interaction score)

**Q.** What about the binding signal (PUM1 PUF domain R6-TFG) of the same sequence?
**A.** 5.01 log2 enrichment (interaction score)

**Q.** And the binding signal (PUM1 PUF domain R8-RRQ)?
**A.** 1.1 log2 enrichment (interaction score)

**Q.** What about the binding signal (PUM1 PUF domain R4-GPG) of the same sequence?
**A.** 5.02 log2 enrichment (interaction score)

**Q.** And the binding signal (PUM1 PUF domain R5-DFY)?
**A.** 2.71 log2 enrichment (interaction score)

**Q.** What about the binding signal (PUM1 PUF domain R5-RNT) of the same sequence?
**A.** 2.05 log2 enrichment (interaction score)

**Q.** What about the binding signal (PUM1 PUF domain R8-KRG) of the same sequence?
**A.** 1.8 log2 enrichment (interaction score)

**Q.** And the binding signal (PUM1 PUF domain R3-GRY)?
**A.** 4.27 log2 enrichment (interaction score)

**Q.** “GGCUAGAACUAGUGGAUCCCCCGGCGCCCGGCGGCUCGAGCCCGGGUAAGUCUAAAUAGUCUGCAUGCCGCCGGGCGCCAUGCCUGCAGGUCGACUCUAGAAAACAUG” was tested. Which binding signal (PUM1 PUF domain R7-RGS) did it give?
**A.** 1.66 log2 enrichment (interaction score)

**Q.** How did the binding signal (PUM1 PUF domain R1-RAT) turn out when “GGCUAGAACUAGUGGAUCCCCCGGCGCCCGGCGGCUCGAGCCCGGGUAAGUGUAAAUGGUCUGCAUGCCGCCGGGCGCCAUGCCUGCAGGUCGACUCUAGAAAACAUG” was run?
**A.** 2.45 log2 enrichment (interaction score)

**Q.** What does the source list for “GGCUAGAACUAGUGGAUCCCCCGGCGCCCGGCGGCUCGAGCCCGGGUAAGUGUAAAAAGUCUGCAUGCCGCCGGGCGCCAUGCCUGCAGGUCGACUCUAGAAAACAUG”?
**A.** binding signal (PUM1 PUF domain R2-AFS): 3.67 log2 enrichment (interaction score); binding signal (PUM1 PUF domain R2-LFG): 3.76 log2 enrichment (interaction score)

Reference: paper PMC8384837, “Expanding the binding specificity for RNA recognition by a PUF domain”
